Sampled rows, rich in hits. Any-hit rate of the full collection: about 2.5%.
APE1 inh = qHTS Assay for Inhibitors of the Human Apurinic/apyrimidinic Endonuclease 1 (APE1); 350,000 tested, 0.35% active; Potency, µM (series often up to 65.8 µM), inactives show at the top dose activity change, negative = inhibition, usual class: inhibitors; AID 2517, 2012; DNA repair nuclease/redox regulator APEX1 (Homo sapiens), P27695; recombinant APE1, TAMRA/BHQ-2 abasic DNA cleavage fluorescence;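 further: potency means the concentration at half of the fitted maximal effect; plate controls were vehicle for no effect and reference inhibitor for full effect; nearly all actives have a fitted effect of over 55% in size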
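Endonuclease cleavage of a quenched abasic-site DNA duplex (50 nM) by APE1 (0.75 nM) was tracked by TAMRA dequenching. Compounds were preincubated with enzyme 15 min at room temperature; data normalized to buffer-only and DMSO wells plus NSC13755 control.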
Pol eta inh-1 = qHTS for Inhibitors of Polymerase Eta; DNA polymerase eta (Homo sapiens), Q9Y253; recombinant Pol eta, fluorescent DNA replication assay; Potency, µM (series often up to 114 µM), for inactives: at the highest dose activity change, negative = inhibition, actives largely listed as inhibitors; 390,000 tested, 1.2% active; AID 588591, 2011; further: potency means the concentration at half of the fitted maximal effect; on the % scale 0 is the no-effect control and ±100 the full control effect
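Pol eta at 10 nM preincubated with compounds 15 min at room temperature; reaction started with fluorescent substrate (50 nM final) and read kinetically at 0 and 10 min.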
POLK inh = qHTS for Inhibitors of Polymerase Kappa | AID 588579, 2011 | 400,000 tested, 0.53% active | Potency, µM (doses to about 107 µM), for inactives: at the highest dose activity, negative = inhibition, actives largely listed as inhibitors | DNA polymerase kappa (Homo sapiens), Q9UBT6 | purified Pol kappa, fluorescent DNA synthesis assay, 10 min; further: potency means the concentration at half of the fitted maximal effect; on the % scale 0 is the no-effect control and ±100 the full control effect
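10 nM Pol kappa preincubated 15 min at room temperature with compounds, then reaction started with substrate at 50 nM final. Fluorescence read kinetically at 0 and 10 min; buffer-only wells served as negative control.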
POLI inh = qHTS for Inhibitors of Polymerase Iota; Pol iota fluorescent replication assay, 10 min; Potency, µM (titrated, usually from 115 µM), for inactives: top-dose activity, negative = inhibition, hits mostly inhibitors; 390,000 tested, 1% active; further: potency means the concentration at half of the fitted maximal effect
Target sequence (Q9UNA4 whole entry, looked up): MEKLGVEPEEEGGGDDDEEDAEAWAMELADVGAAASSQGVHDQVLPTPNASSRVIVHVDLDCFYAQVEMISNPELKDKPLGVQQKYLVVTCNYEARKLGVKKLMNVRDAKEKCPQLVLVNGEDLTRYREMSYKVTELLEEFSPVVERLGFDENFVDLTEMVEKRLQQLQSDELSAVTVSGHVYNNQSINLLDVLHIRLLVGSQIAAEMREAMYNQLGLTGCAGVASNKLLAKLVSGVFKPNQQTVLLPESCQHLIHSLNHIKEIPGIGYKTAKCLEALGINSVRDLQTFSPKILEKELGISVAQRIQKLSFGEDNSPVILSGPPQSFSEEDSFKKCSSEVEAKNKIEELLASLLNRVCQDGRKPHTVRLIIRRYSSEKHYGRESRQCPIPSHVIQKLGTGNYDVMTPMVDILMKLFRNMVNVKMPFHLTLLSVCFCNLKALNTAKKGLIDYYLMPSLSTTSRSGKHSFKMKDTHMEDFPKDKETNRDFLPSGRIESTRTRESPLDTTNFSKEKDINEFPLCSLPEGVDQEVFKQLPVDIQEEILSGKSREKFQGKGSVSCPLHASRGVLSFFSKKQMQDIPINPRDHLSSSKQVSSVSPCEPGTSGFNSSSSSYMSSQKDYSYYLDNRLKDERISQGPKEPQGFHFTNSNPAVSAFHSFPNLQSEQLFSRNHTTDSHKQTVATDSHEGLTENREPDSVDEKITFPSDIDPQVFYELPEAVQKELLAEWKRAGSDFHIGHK
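Pol iota at 10 nM preincubated 15 min with compounds at room temperature; reaction started with fluorescent substrate, 50 nM final. Fluorescence read kinetically at 0 and 10 min; buffer-only wells as negative control.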
L3MBTL1 inh-1 = qHTS Assay for the Inhibitors of L3MBTL1. AlphaScreen L3MBTL1–H3K9me1 peptide binding. Potency, µM (top dose mostly 57.1 µM), without a hit: at the top dose activity, negative = inhibition, hits mostly inhibitors. 230,000 tested, 0.66% active; further: potency means the concentration at half of the fitted maximal effect; on the % scale 0 is the no-effect control and ±100 the full control effect; nearly all actives have a fitted effect of over 60% in size
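Read-out is AlphaScreen signal from streptavidin donor and nickel chelate acceptor beads (10 ug/mL final each) bridging L3MBTL1 (50 nM) and biotinylated K9-monomethylated H3(1-15) peptide (75 nM), after 30 min compound exposure at room temperature.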
Pol beta inh-1 = qHTS Assay for Inhibitors of DNA Polymerase Beta; Pol beta primer extension/strand displacement, fluorescence kinetic; Potency, µM (top dose mostly 114 µM), without a hit: at the top dose activity change, negative = inhibition, most hits filed as inhibitors; 340,000 tested, 1.3% active; further: potency means the concentration at half of the fitted maximal effect; on the % scale 0 is the no-effect control and ±100 the full control effect
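Kinetic readout of DNA synthesis with strand displacement by Pol beta. Compound and 10 nM enzyme sit 15 min at room temperature; 50 nM substrate starts the reaction, read immediately and at 10 min.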
Pol beta inh-2 = Inhibitors of DNA Polymerase Beta: Hit validation. Pol beta primer extension/strand displacement, fluorescence kinetic. 250 tested, 87% active. shares compounds with Pol beta inh-1. AID 540280, 2011. Potency, µM, usual class: inhibitors; calls by dose curve; further: potency means the concentration at half of the fitted maximal effect
Klenow inh = Inhibitors of DNA Polymerase Beta: Hit Validation in Klenow Fragment Assay; shares compounds with Pol beta inh-1; Klenow exo- polymerase counter-screen, fluorescent DNA substrate; activity change, negative = inhibition, % at 57.1 µM; 250 tested, under 10 active
HIV RT counter = Inhibitors of DNA Polymerase Beta: Hit Validation in HIV-RT Assay. shares compounds with Pol beta inh-1. HIV-1 RT polymerase activity, counter-screen. activity % (negative = inhibition, positive = activation), % at 57.1 µM. 250 tested, under 10 active. AID 540301, 2011
POLB valid = Inhibitors of DNA Polymerase Beta: Hit Validation in Radiolabeled Extension Assay | 110 tested, 91% active | AID 540325, 2011 | shares compounds with Pol beta inh-1 | inhibition, % at 10 µM | radiolabeled primer extension gel assay, phosphorimager;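 active means inhibition at 10 µM of 30% or more; inconclusive means no clear call, values can overlap the other calls; inactive means inhibition at 10 µM under 30%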
L3MBTL1 inh-2 = qHTS Assay for the Inhibitors of L3MBTL1: Hit Validation; L3MBTL1 methyl-lysine binding inhibition, biochemical qHTS; 500 tested, 91% active; shares compounds with L3MBTL1 inh-1; Potency, µM, hits mostly inhibitors; further: potency means the concentration at half of the fitted maximal effect; nearly all actives have a fitted effect of over 70% in size
L3MBTL1 ctr = qHTS Assay for the Inhibitors of L3MBTL1: Hit Validationin AlphaScreen Counterscreen; shares compounds with L3MBTL1 inh-1; AlphaScreen counterscreen, signal inhibition; Potency, µM (doses to about 57.1 µM), for inactives: at the highest dose activity change, negative = inhibition, most hits filed as inhibitors; 500 tested, under 10 active; AID 602224, 2012; further: potency means the concentration at half of the fitted maximal effect; 0% is about no effect
PGK validate = qHTS for inhibitors of Phosphogylcerate Kinase: Hit Validation Screen; shares compounds with POLK inh; TbPGK coupled GAPDH assay, Kinase-Glo luminescence; Potency, µM (doses to about 57.5 µM), for the others: at the highest dose activity change, negative = inhibition, usual class: inhibitors; 500 tested, 79% active; AID 686980, 2013; further: potency means the concentration at half of the fitted maximal effect; on the % scale 0 is the no-effect control and ±100 the full control effect; nearly all actives have a fitted effect of over 65% in size
Pol iota confirm = qHTS for Inhibitors of Polymerase Iota: Confirmatory Assay for Cherry-picked Compounds; shares compounds with POLK inh; Pol iota primer extension, TAMRA/BHQ fluorescence; Potency, µM, hits mostly inhibitors; 1,500 tested, 77% active; AID 720496, 2013; further: potency means the concentration at half of the fitted maximal effect
Pol eta inh-2 = qHTS for Inhibitors of Polymerase Eta: Confirmatory Assay for Cherry-picked Compounds | shares compounds with Pol eta inh-1 | Pol eta primer extension, TAMRA/BHQ fluorescence, 10 min | Potency, µM, usual class: inhibitors | 2,600 tested, 64% active; further: potency means the concentration at half of the fitted maximal effect
* marks the source's active call; other numbers are inactive results; ? = inconclusive; · = not tested or not shown; [ ] = remark or other dose. Unless noted, the call rests on the fitted dose curve; in most records, active means well fitted curve in the direction sought with a large enough effect; inconclusive means small, poorly fitted or top-dose-only effect, or another doubt; inactive means no such curve, though single readings can be large; an effect the other way counts as inactive or inconclusive.

SMILES	APE1 inh	Pol eta inh-1	POLK inh	POLI inh	L3MBTL1 inh-1	Pol beta inh-1	Pol beta inh-2	Klenow inh	HIV RT counter	Pol iota confirm	others
O=[n+]1ccn([O-])c2ccccc21	·	·	-10%[19.4 µM]	·	·	·	·	·	·	·
O=C(CNS(=O)(=O)c1ccc(Br)cc1Cl)OCC(=O)c1ccc[nH]1	10%	-15%	-23%	48%	-3%	·	·	·	·	·
CC(=O)Nc1cccc(-c2nc3ccccc3[nH]2)c1	13%	-14%	-4%	120%	·	12%	·	·	·	·
Cc1c(N)nc([C@H](CC(N)=O)NC[C@H](N)C(N)=O)nc1C(=O)N[C@H](C(=O)N[C@H](C)[C@@H](O)[C@H](C)C(=O)N[C@H](C(=O)NCCc1nc(-c2nc(C(=O)NCCCCN=C(N)N)cs2)cs1)[C@@H](C)O)[C@@H](O[C@@H]1O[C@@H](CO)[C@@H](O)[C@H](O)[C@@H]1O[C@H]1O[C@H](CO)[C@@H](O)[C@H](OC(N)=O)[C@@H]1O)c1cnc[nH]1	-2%	·	·	·	·	·	·	·	·	·
CN(C)c1ccc(CC2CCc3ccccc32)cc1 (stereo not drawn)	·	·	-2%	-25%	·	·	·	·	·	·
C=Nc1ccc(/C=C/c2ccnc3ccccc23)cc1	·	·	-19%	30%	·	·	·	·	·	·
O=C(COC(=O)C1CCN(S(=O)(=O)c2cc([N+](=O)[O-])ccc2Cl)CC1)Nc1ncc(Cl)cc1Cl	?	8.9µM*	79µM*	?	-93%	8.9µM*	28*	-11	-23	·	POLB valid=86*
N#CC1=C(N)N2C(=C(C#N)C1c1ccc(Br)cc1)Nc1ccccc12 (stereo not drawn)	-4%	56µM*	-40%	?	14%	13µM*	16*	-28	39	?
Cc1cc(C(=O)Nc2cccc3ccccc23)co1	78%	-7%	1%	16%	·	3%	·	·	·	·
COc1ccc(-c2cc(=O)oc3c(O)c(O)ccc23)cc1	13%	7.9µM*	?	?	·	10µM*	6.3*	-9	17	67*	PGK validate=9.2µM*;Pol eta inh-2=?
NC(=O)c1c(NC(=O)CSc2nnc(-c3ccco3)n2-c2ccccc2)sc2c1CCC2	?	10µM*	?	?	10µM*	4.5µM*	13*	-16	14	·
CC(C)[C@H](NC(N)=O)C(=O)Nc1cccc(S(=O)(=O)N2CCOCC2)c1	-4%	-9%	-7%	-9%	5%	29%	·	·	·	·
C=C(C)C(=O)N1CC2(CC(c3cccc(NC(=O)/C=C\C=C/C)c3)=NO2)C[C@H]1C(N)=O (stereo partly drawn)	-2%	13µM*	40µM*	11µM*	·	?	·	·	·	13*	Pol eta inh-2=19*
COc1ccc(Br)cc1CNC(=O)CSc1cc(=O)n(C)c2ccccc12	·	5%	-4%	-1%	·	24%	·	·	·	·
Cc1cc(C(F)F)n2nc(C(=O)Nc3sc4c(c3C(N)=O)CCC4)nc2n1	?	20µM*	?	20µM*	-1%	16µM*	32*	-13	-14	?	POLB valid=18;Pol eta inh-2=?
Cc1cc(C)n2nc(C(=O)OCC(=O)c3cc(C)n(C)c3C)nc2n1	-10%	14µM*	?	?	?	32µM*	·	·	·	?	Pol eta inh-2=85*
CC1(C)SC2C(NC(=O)C(N)c3ccccc3)C(=O)N2C1C(=O)O (stereo not drawn)	14%	·	-12%[60.1 µM]	·	·	·	·	·	·	·
Cc1cc2oc(=O)cc(-c3cc4ccccc4o3)c2cc1O	-12%	?	?	-103%	·	0.25µM*	16*	-24	17	·
CCOC(=O)c1ccccc1NC(=O)c1ccc2nccnc2c1	-7%	20µM*	?	?	?	8.9µM*	28*	-3	3	?	POLB valid=54*;Pol eta inh-2=30*
CCOC(=O)c1cnc(-n2[nH]c(C)cc2=O)[nH]c1=O	-11%	?	8.9µM*	0.89µM*	3.2µM*	3.2µM*	32*	-30	8	27*	POLB valid=89*;Pol eta inh-2=11*
COc1cccc(C(=O)Nc2ccc3c(c2)C(=O)c2ccccc2C3=O)c1	5%	?	-9%[60.1 µM]	?	1%	10µM*	14*	?	10	?
Cc1oc(C(=O)O)cc1COc1cccc2cccnc12	?	8.9µM*	?	10µM*	28µM*	10µM*	16*	-23	2	67*	Pol eta inh-2=?
